Experiment [1] addresses Retinoic acid receptor RXR-alpha (Homo sapiens) (UniProt P19793). As to the kind of experiment: ATG_RXRa_TRANS: Attagene TRANS-FACTORIAL HepG2 Assay for human Retinoid X Receptor alpha (RXRa) (AID 2283012). The gist of the method:
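TRANS format reporting activity of exogenous RXRa-Gal4 chimera in transiently transfected HepG2, 24 h exposure. Reporter transcripts quantified by RT-PCR with capillary electrophoresis, with gain of signal scored relative to DMSO.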

The target of experiment [2] is human Retinoid X Receptor beta (RXRb), RXRB (gene 6257) (UniProt P28702). As to the kind of experiment: ATG_RXRb_TRANS: Attagene TRANS-FACTORIAL HepG2 Assay for human Retinoid X Receptor beta (RXRb) (AID 2283013). The method in brief: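 Readout is reporter transcript induction after 24 h dosing. It is measured by RT-PCR of total RNA followed by fluorescent capillary electrophoresis. HepG2 liver cells carry transfected multiple reporter units driven by an exogenous RXRb-Gal4 fusion; activity is relative to DMSO.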
Chain of human Retinoid X Receptor beta (RXRb), RXRB (gene 6257) (P28702 whole entry, looked up, the tested form may be a part): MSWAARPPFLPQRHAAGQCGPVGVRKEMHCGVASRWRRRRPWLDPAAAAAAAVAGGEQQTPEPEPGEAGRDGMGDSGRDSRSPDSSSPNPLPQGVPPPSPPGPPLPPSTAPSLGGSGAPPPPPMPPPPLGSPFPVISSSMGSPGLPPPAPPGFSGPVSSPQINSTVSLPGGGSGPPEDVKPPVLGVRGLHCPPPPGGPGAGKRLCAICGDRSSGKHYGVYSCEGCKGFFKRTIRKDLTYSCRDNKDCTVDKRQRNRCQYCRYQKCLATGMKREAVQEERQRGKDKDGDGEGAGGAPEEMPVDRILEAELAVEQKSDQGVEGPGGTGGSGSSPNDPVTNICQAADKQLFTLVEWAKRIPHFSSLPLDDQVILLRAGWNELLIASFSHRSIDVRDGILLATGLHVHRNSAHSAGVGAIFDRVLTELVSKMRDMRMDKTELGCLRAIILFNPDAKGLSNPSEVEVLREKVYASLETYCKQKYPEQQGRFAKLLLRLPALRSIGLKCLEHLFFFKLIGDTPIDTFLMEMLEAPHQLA

Molecules are shown by their SMILES. Inconclusive results are not listed. Activity calls are given as the source filed them. How the source made its calls: active means hit-call score of the fitted dose curve at least 0.9, where 1 is the maximum; inconclusive means response in the unintended direction; inactive means score below 0.9.

Chain of Retinoic acid receptor RXR-alpha (Homo sapiens) (P19793 whole entry, looked up, the tested form may be a part): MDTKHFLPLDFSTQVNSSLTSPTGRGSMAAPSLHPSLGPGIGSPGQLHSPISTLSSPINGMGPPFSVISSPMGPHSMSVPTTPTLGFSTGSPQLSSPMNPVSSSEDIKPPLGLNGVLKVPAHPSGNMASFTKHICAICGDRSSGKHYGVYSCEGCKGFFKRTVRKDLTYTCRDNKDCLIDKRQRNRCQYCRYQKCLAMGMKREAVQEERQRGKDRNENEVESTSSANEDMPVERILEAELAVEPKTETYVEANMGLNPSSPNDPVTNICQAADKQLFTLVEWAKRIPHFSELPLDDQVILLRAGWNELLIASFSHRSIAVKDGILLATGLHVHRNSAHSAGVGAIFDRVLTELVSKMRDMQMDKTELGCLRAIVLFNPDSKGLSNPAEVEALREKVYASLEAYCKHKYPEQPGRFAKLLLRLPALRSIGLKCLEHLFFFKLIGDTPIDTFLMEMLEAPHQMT

`COC(C)(C)CCCC(C)CC=O` (centres undefined): the compound was called inactive in experiment [1].
For `CCCCCCOCCOCCO`, in experiment [1], the compound was classed as inactive.
In the case of `Cc1ncc([N+](=O)[O-])n1CCO`, the compound was called inactive in experiment [1] and in experiment [2].
As to `CC1CCC(C(C)C)C(O)C1` (centres undefined), the compound was called inactive in experiment [1].
Turning to `CC(C)C[C@H](NC(=O)OCC1c2ccccc2-c2ccccc21)C(=O)O`, the call in experiment [1] and in experiment [2] was inactive.
Turning to `NCc1ccco1`, the compound was classed as inactive in experiment [1] and in experiment [2].
With `CCCCCCOC(=O)CCC`, the call in experiment [1] and in experiment [2] was inactive.
In the case of `COCCc1ccc(OCC(O)CNC(C)C)cc1` (centres undefined), in experiment [1], the result was inactive.
A word on the AC50: it is the concentration giving half of the maximal activity seen. Regarding `CC1=CC[C@@]23C[C@@H]1C(C)(C)[C@@H]2CC[C@H]3C`, the compound was called inactive in experiment [1]. Besides, the concentration at half-maximal activity (AC50) in experiment [2] was 58.9 µM (active).
Regarding `CCCCCC(C)=O`, the outcome in experiment [1] and in experiment [2] was inactive.
Turning to `CC[N+](C)(CC)CC`, in experiment [1], the compound was classed as inactive.
The same measure, in the same setting: for `CC1=C(Br)C(=O)C(Br)=C/C1=C(/c1ccccc1S(=O)(=O)O)c1cc(Br)c(O)c(Br)c1C` the value was “inactive”; for `CC(=O)CC(=O)Nc1ccc(C)cc1C`, “inactive”.
As to `Cc1ccc(-c2ccccc2)cc1`, the result in experiment [1] and in experiment [2] was inactive.
`O=c1[nH]c(=O)c2cn[nH]c2[nH]1`: the outcome in experiment [1] was inactive.
As to `c1ccc2[nH]cnc2c1`, the compound was called inactive in experiment [1].
As for `O=C(Nc1ccc([N+](=O)[O-])cc1)Nc1ccc([N+](=O)[O-])cc1` (tested in a mixture with another compound), the result in experiment [1] and in experiment [2] was inactive.
`COc1ccccc1[N+](=O)[O-]`: in experiment [1], the compound was called inactive.
Turning to `COc1cc(CCC(C)=O)ccc1O`, the result in experiment [1] was inactive.
Regarding `CCCCCCCCSCCO`, the outcome in experiment [1] and in experiment [2] was inactive.
Turning to `N#Cc1cscn1`, the compound was called inactive in experiment [1].
In the case of `CCO/C=C1\N=C(c2ccccc2)OC1=O`, the call in experiment [1] and in experiment [2] was inactive.
With `CC(C)CCCCCCCCCCCCCCC(=O)O`, the result in experiment [1] was inactive. Moreover, the concentration at half-maximal activity (AC50) in experiment [2] was 11.4 µM (active).
